Compound activity from PubChem BioAssay.
HCV inh: inhibitors of hepatitis C virus infection. Huh7.5.1 HCVcc-Cre infection, luciferase reporter, 44 h. Potency, µM (doses to about 41.8 µM), for inactives: at the highest dose activity change, negative = inhibition, actives largely listed as inhibitors. 3.4% of 340,000 active; also: potency is read from the fitted curve at half-maximal effect
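1,000 cells/well; 4 h culture; + compound; + HCVcc-Cre (~0.5 moi); 44 h; luciferase substrate, RT 15 min; read 15 sec.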
FMDV antiviral: foot and mouth disease virus antiviral activity; AID 1159524; 1.2% of 410,000 active; FMDV antiviral cell-based qHTS; Potency, µM (doses to about 57.9 µM), for the others: at the top dose activity change, negative = inhibition, usual class: inhibitors; calls by dose curve; tested in HEK293T cells; also: read-out not given here; potency is read from the fitted curve at half-maximal effect; nearly all actives have a fitted effect of over 45% in size
HCMV antiviral: inhibitors of human cytomegalovirus; HFF cells, HCMV-luciferase reporter, 72 h; hits give low values; activity change, negative = inhibition, % at 57.5 µM; 4.5% of 410,000 active; AID 1259415; in the data active = activity change below about -60%; inconclusive = no clear call, values can overlap the other calls; inactive = above about -39%
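Steps: HFFs plated, 16 h 37C; compounds added; HCMV-luciferase added to MOI 1 PFU/cell; 72 h 37C; OneGlo reagent, 5 min room temperature; luminescence read, normalized to controls.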
AmpC inh no detg: AmpC beta-lactamase inhibition without detergent. P00811. AmpC nitrocefin hydrolysis, absorbance 480 nm, 0.0001% Triton. Potency, µM (highest dose often 57.1 µM), inactives show at the highest dose activity change, negative = inhibition, hits mostly inhibitors. 0.52% of 330,000 active;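 also: potency is read from the fitted curve at half-maximal effect; plate controls were no compound for no effect and no enzyme for full effect; nearly all actives have a fitted effect of over 20% in size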
Target sequence (P00811 whole entry, looked up): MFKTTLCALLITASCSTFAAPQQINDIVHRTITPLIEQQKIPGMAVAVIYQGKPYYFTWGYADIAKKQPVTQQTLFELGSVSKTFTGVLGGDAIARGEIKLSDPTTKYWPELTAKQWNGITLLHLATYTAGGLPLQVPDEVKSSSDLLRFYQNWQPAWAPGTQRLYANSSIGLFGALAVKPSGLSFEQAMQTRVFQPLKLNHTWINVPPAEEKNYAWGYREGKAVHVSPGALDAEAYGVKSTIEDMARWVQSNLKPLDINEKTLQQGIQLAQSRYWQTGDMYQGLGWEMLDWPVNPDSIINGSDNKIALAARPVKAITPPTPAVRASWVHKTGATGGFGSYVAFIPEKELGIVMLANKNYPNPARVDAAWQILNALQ
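AmpC (5.3 nM in the dispensed reagent) in 20 mM phosphate pH 7.0 with 0.01% (detergent screen) or 0.0001% Triton X-100 was preincubated with compounds for 15 min at room temperature. Nitrocefin was then added from an 800 uM solution, and hydrolysis was followed at 480 nm.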
AmpC inh detg: blocks E. coli AmpC beta-lactamase in detergent assay; AmpC hydrolysis of nitrocefin, absorbance 480 nm, 0.01% Triton; Potency, µM (highest dose often 114 µM), for inactives: at the highest dose activity change, negative = inhibition, actives largely listed as inhibitors; 0.041% of 370,000 active; AID 485294;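 also: potency is read from the fitted curve at half-maximal effect; 0% = no-compound wells and -100% = no-enzyme wells; nearly all actives have a fitted effect of over 25% in size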
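AmpC (5.3 nM in the dispensed reagent) in 20 mM phosphate pH 7.0 with 0.01% (detergent screen) or 0.0001% Triton X-100 was preincubated with compounds for 15 min at room temperature. Nitrocefin was then added from an 800 uM solution, and hydrolysis was followed at 480 nm.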
* = called active by the depositor. Most compounds without a hit are left out; they make up all but 7.3% or so of the library. Unless noted, calls follow the shape of the dose curve; as a rule, active = well fitted curve in the direction sought with a large enough effect; inconclusive = small, poorly fitted or top-dose-only effect, or another doubt; inactive = no such curve, though single readings can be large; an effect the other way counts as inactive or inconclusive. Unless noted, % is scaled to controls: 0 for no effect and ±100 for the full control effect.

For CC(=O)c1ccc(-n2nnnc2SCC(=O)Nc2sc(C)c(C)c2C#N)cc1 the results were HCV inh -10%, FMDV antiviral 3%, HCMV antiviral -32, AmpC inh no detg -36% and AmpC inh detg -4%.
Screening CCOc1cccc(N2C(=O)/C(=C/c3ccco3)C(=O)NC2=S)c1 returned HCV inh -22%, FMDV antiviral -15%, HCMV antiviral 49, AmpC inh no detg -27% and AmpC inh detg inconclusive.
Screening CS(=O)(=O)c1cccc(Nc2cc3c(cn2)cc(-c2ccccc2)n3Cc2ccccc2)c1 returned HCMV antiviral 15.
Screening CC(=O)c1ccc(NC(=O)CSc2nccn2Cc2ccc3c(c2)OCO3)cc1 returned FMDV antiviral inconclusive, HCMV antiviral 38 and AmpC inh detg -11%.
CCN(c1ccccc1)S(=O)(=O)c1ccc(Cl)c(NC(=O)CN2CCCCCC2)c1 was read as HCV inh 14µM*, FMDV antiviral inconclusive, HCMV antiviral inconclusive, AmpC inh no detg -2% and AmpC inh detg inconclusive.
CCOC(=O)c1ccc(NC(=O)CC2C(=O)N(c3cccc(OC)c3)C(=O)N2Cc2ccc(OC)cc2)cc1 (stereo not given) was read as FMDV antiviral -15%, HCMV antiviral 17 and AmpC inh detg 3%.
For CCCCN(C(=O)c1ccc(Cl)cc1)C1CC2CCC(C1)N2C (stereo not given) the results were HCV inh 11µM*, FMDV antiviral -2%, HCMV antiviral -7, AmpC inh no detg 1% and AmpC inh detg -15%.
For CCN(CC)CCCC(C)NC(=O)c1c(NC(=O)c2ccccc2)sc2c1CCCC2 (stereo not given) the results were HCV inh 10µM*, FMDV antiviral 10%, HCMV antiviral -27, AmpC inh no detg 78% and AmpC inh detg -6%.
For CCOc1ccc(C(=O)NCc2nc3cccnc3n2Cc2cccc(OC)c2)cc1 the results were FMDV antiviral -14%, HCMV antiviral -3 and AmpC inh detg 12%.
Screening COc1ccccc1CCn1cnc(C)c1CC(C)C returned FMDV antiviral -22% and HCMV antiviral -17.
`c1ccc(COc2ccc(OCCCN3CCCC3)cc2)cc1` gave HCV inh 10µM*, FMDV antiviral -16%, HCMV antiviral 11, AmpC inh no detg 12% and AmpC inh detg -7%.
Screening COc1cc([N+](=O)[O-])c(OC)cc1Nc1ccccc1C(=O)O returned HCMV antiviral -4.
CC(C)(C)CC(=O)Nc1cc(S(=O)(=O)N2CCCCCC2)ccc1Cl was read as HCV inh inconclusive, FMDV antiviral -20%, HCMV antiviral -27, AmpC inh no detg -3% and AmpC inh detg -10%.
For Cc1nnc(-c2ccco2)c2cn(-c3cccc(Br)c3)nc12 the results were HCV inh inconclusive, FMDV antiviral 22µM*, HCMV antiviral -29, AmpC inh no detg 33% and AmpC inh detg inconclusive.
`O=C(c1ccccc1)c1ccc[nH]1` gave HCV inh 14%, FMDV antiviral 9% and HCMV antiviral 8.
C=CCn1c(SCC(=O)c2ccc(O)c(O)c2)nnc1-c1cccc(Cl)c1 was read as HCV inh 4µM*, FMDV antiviral -27%, HCMV antiviral 23, AmpC inh no detg -23% and AmpC inh detg -8%.
Screening COc1cccc(CNc2cc(CSc3ccc(Cl)cc3)nc(C)n2)c1 returned HCV inh inconclusive, FMDV antiviral 13µM*, AmpC inh no detg 58% and AmpC inh detg 7%.
Screening COc1cc(-c2noc(CCCC(=O)Nc3ccc(C(N)=O)cc3)n2)cc(OC)c1OC returned HCV inh -5%, FMDV antiviral -11%, HCMV antiviral 152, AmpC inh no detg -15% and AmpC inh detg 6%.
Screening COc1cccc2cc(C(=O)NCc3ccco3)c(=O)oc12 returned HCV inh 19%, FMDV antiviral 22%, HCMV antiviral inconclusive, AmpC inh no detg 2% and AmpC inh detg -3%.
`Cc1cccc(NC(=O)c2oc3ccc(S(=O)(=O)N(C)C4CCCCC4)cc3c2C)c1C` gave FMDV antiviral -5%, HCMV antiviral -75* and AmpC inh detg -6%.
Screening Cc1cccn2c(=O)c(/C=C(\C#N)C(N)=O)c(N3CCN(Cc4ccc5c(c4)OCO5)CC3)nc12 returned HCV inh inconclusive, FMDV antiviral inconclusive, HCMV antiviral -80*, AmpC inh no detg 73% and AmpC inh detg inconclusive.
Screening CNCC[C@@H](Oc1ccc(C(F)(F)F)cc1)c1ccccc1 returned HCV inh 7.9µM*, FMDV antiviral -18%, HCMV antiviral -23, AmpC inh no detg 20% and AmpC inh detg inconclusive.
`COc1ccccc1NC(=O)C1=C(C)Nc2nc(CCCO)nn2C1c1cccc(O)c1` (stereo not given) gave FMDV antiviral inconclusive, HCMV antiviral 14 and AmpC inh detg 6%.
COc1ccc(C=C2C(=O)NC(=S)NC2=O)cc1OC was read as HCV inh -3%, FMDV antiviral -27% and HCMV antiviral -26.
Screening COC(=O)c1c(NC(=O)c2cccnc2)sc(C)c1C returned HCV inh 10µM*, FMDV antiviral inconclusive, AmpC inh no detg 60% and AmpC inh detg 0%.
Screening CN(C)CCCNC(=O)C[C@H]1C[C@H](C(=O)N2CCOCC2)[C@@]2(CCC3CCCC3)c3[nH]c4cc(-c5ccco5)ccc4c3CCN2C1=O returned HCV inh 7.9µM*, FMDV antiviral -25%, HCMV antiviral inconclusive and AmpC inh no detg 216%.
`Cc1cc2oc(C(=O)NCC(c3ccco3)N3CCCC3)c(C)c2cc1C` (stereo not given) gave FMDV antiviral -8% and HCMV antiviral 10.
Cc1ccc(N2C(=O)c3[nH]nc(-c4ccc(Cl)cc4)c3C2c2ccc(F)cc2)cc1 (stereo not given) was read as FMDV antiviral inconclusive, HCMV antiviral -105* and AmpC inh detg 10%.
Screening COc1ccc(OC)c(CNn2c(-c3cccc(C)c3)nc3ccccc3c2=O)c1 returned HCV inh inconclusive, HCMV antiviral inconclusive, AmpC inh no detg 13% and AmpC inh detg -15%.
`CCNC(=O)N[C@H]1CC[C@@]23CCCN2C(=O)CCC[C@H]3C1Cc1ccccc1` (stereo not given in full) gave HCMV antiviral -6.
CC(=O)N1CCN(c2ccc(NCc3ccc(F)cc3)cc2)CC1 was read as HCV inh inconclusive, FMDV antiviral inconclusive, HCMV antiviral -40, AmpC inh no detg 75% and AmpC inh detg inconclusive.
